Source: PubChem BioAssay (National Center for Advancing Translational Sciences (NCATS))
HCV inh = HCV inhibition | Potency, µM (doses to about 41.8 µM), without a hit: at the top dose activity change, negative = inhibition, usual class: inhibitors | Huh7.5.1 HCVcc-Cre infection, luciferase reporter, 44 h | 340,000 compounds, 3.4% hits; further: potency means the concentration at half of the fitted maximal effect; on the % scale 0 is the no-effect control and ±100 the full control effect
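Cells (1,000/well) were plated 4 h before compound, then infected with HCVcc-Cre virus (~0.5 moi). After 44 h further culture, infection was read as luciferase luminescence following a 15 min substrate incubation at room temperature.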
Pf growth 96h = P. falciparum growth inhibition at 96 hour, primary screen for plastid delayed-death inhibitors. P. falciparum luciferase reporter growth, 96 h. Potency, µM (titrated, usually from 28.7 µM), for inactives: at the highest dose activity change, negative = inhibition, hits mostly inhibitors. 320,000 compounds, 6.9% hits; further: potency means the concentration at half of the fitted maximal effect; on the % scale 0 is the no-effect control and ±100 the full control effect
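96 h incubation, 37 C, 5% CO2, of luciferase-reporter P. falciparum-infected RBCs (2% hematocrit, 0.05% parasitemia final) with test compounds; endpoint luminescence.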
Cycloheximide cs = counter-screen hit for Shiga toxin inhibitors, cycloheximide | cell reporter, cycloheximide protein synthesis inhibition counterscreen | max response, % | 300,000 compounds, 12% hits; in the data active means max response mostly above about 13%, no sharp cut-off; inactive means mostly below about 14%; further: read at 38.3 µM for the half of the compounds with a filed dose; 0% is about no effect
Pf growth 48h = inhibits P. falciparum growth in the first generation, 48 h; Potency, µM (highest dose often 28.7 µM), without a hit: at the top dose activity change, negative = inhibition, actives largely listed as inhibitors; 310,000 compounds, 5.9% hits; P. falciparum luciferase growth in erythrocytes, 48 h; AID 504832; further: potency means the concentration at half of the fitted maximal effect; on the % scale 0 is the no-effect control and ±100 the full control effect
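Erythrocytes infected with P. falciparum carrying an integrated firefly luciferase reporter (2% hematocrit, 0.1% parasitemia final) were exposed to compounds in RPMI 1640 with 0.5% Albumax at 37 C, 5% CO2. Growth inhibition was scored as reduced luminescence.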
HCMV antiviral = blocks human cytomegalovirus replication | HFF cells, HCMV-luciferase reporter, 72 h; hits give low values | activity change, negative = inhibition, % at 57.5 µM | 410,000 compounds, 4.5% hits; in the data active means activity change below about -60%; inconclusive means no clear call, values can overlap the other calls; inactive means above about -39%; further: on the % scale 0 is the no-effect control and ±100 the full control effect
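After 16 h attachment at 37C, HFF cells received test compound and HCMV-luciferase (1 PFU/cell); reporter luminescence read 72 h later, data normalized against buffer-only and known inhibitor Salinomycin.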
Shiga toxin inh = inhibitors of Shiga toxin in Vero cells; Vero cells, Shiga toxin protein synthesis inhibition reporter; inhibition, % at 38.7 µM; 290,000 compounds, 9.2% hits; in the data active means inhibition mostly above about 28%, no sharp cut-off; inactive means mostly below about 43%; further: 0% is about no effect
* = called active by the depositor; ? = inconclusive; / = not tested or not shown; [ ] = dose if it differs, or a comment. This is a sample that favours compounds with a hit; in the whole collection about 21% have one here. Unless noted, the call rests on the fitted dose curve; in most records, active means well fitted inhibition curve with a large enough effect; inconclusive means small, poorly fitted or top-dose-only effect, or another doubt; inactive means no such curve, though single readings can be large or run the other way.

SMILES	HCV inh	Pf growth 96h	Cycloheximide cs	Pf growth 48h	HCMV antiviral	Shiga toxin inh
O=c1[nH]c(N/N=C/c2ccccc2Br)nnc1-c1ccccc1	-21%	?	0	25%	15	-10
CC(=O)c1ccc(NC(=O)C(C)OC(=O)c2ccc(NS(=O)(=O)c3ccc(F)c(F)c3)cc2)cc1 (centres undefined)	13µM*	?	10	-14%	-37	-6
CC1=C(C(=O)N(C(C)C)C(C)C)CC(CC(=O)NC2CC2)C(=O)N1Cc1ccc(F)cc1 (centres undefined)	/	/	/	/	12	/
CC(C)(C)c1nc2c(C#N)c(-c3ccc(Cl)cc3)ccn2n1	-27%	?	25*	/	-28	57
Cc1c(CCOC(=O)c2cc([N+](=O)[O-])cc([N+](=O)[O-])c2)sc[n+]1CC(=O)c1ccccc1	?	?	11	?	-6	-7
CC1CCN(C(=O)C(C)c2ccc([N+](=O)[O-])cc2)CC1 (centres undefined)	12%	-2%[5.75 µM]	-2	-17%	-18	12
CCCC[n+]1ccn(C2=C([O-])c3ccccc3C(=O)/C2=N\S(=O)(=O)c2ccc(Cl)cc2)c1	?	3.7µM*	5	?	-73*	46
CS(=O)(=O)N1CCN=C1SCc1cccc(F)c1	10%	-2%	-3	4%	-30	2
COc1ccc(C(=O)NC(Nc2ccccc2)C(Cl)(Cl)Cl)cc1 (centres undefined)	7.9µM*	-1%	1	?	?	-10
O=C1c2ccccc2C(=O)N1CC(O)COc1ccccc1Cl (centres undefined)	11%	0%	45*	39%	-17	91*
CC(c1ccccc1)C1CC(=O)N(Cc2ccccc2)C1=O (centres undefined)	16%	-30%	-1	-5%	9	-5
Cc1[nH]n(-c2ccccc2)c(=O)c1N=Nc1nccs1	?	?	14*	/	-96*	26
O=C(c1cc(-c2cccnc2)nc2ccccc12)N1CCN(S(=O)(=O)c2cccs2)CC1	-5%	13µM*	/	12µM*	0	/
COCCn1c(C)cc(C(=O)COC(=O)c2ccc([N+](=O)[O-])o2)c1C	11%	2%	46*	34%	?	123*
Cc1cc(C)n2ncc(/C(N)=N/OC(=O)c3ccccc3F)c2n1	-25%	92%	25*	190%	107	50*
COc1ccc(/C(N)=N/OC(=O)Cc2ccc(OC)c(OC)c2)cc1	?	?	18	?	-90*	26
CCC(C)c1ccc(C(CC)NC(=O)C2CCCO2)cc1 (centres undefined)	10µM*	73%	-1	?	-37	-19
CCOc1cccc(C(=O)Nc2nc3c(s2)CC(C(C)(C)C)CC3)c1 (centres undefined)	/	/	/	/	-40	/
Cc1ccccc1-n1c(SCC(=O)c2cc(C)n(C)c2C)nnc1-c1cccnc1	?	?	5	/	/	-8
Cc1cc(Cl)ccc1Oc1nccc(N(C)C)c1C#N	?	?	14*	25%	?	21
Cc1cccc(C2c3[nH]c4ccccc4c3CCN2C(=O)c2nn(C)c(=O)c3ccccc23)n1 (centres undefined)	?	8.3µM*	-2	?	85	-4
CCc1ccc([C@H]2[C@@H]3C(=O)C[C@@H]4C(=O)N(Cc5ccccc5)C(=O)[C@@H]4[C@@H]3CN2S(=O)(=O)c2ccc(C)cc2)cc1	/	/	/	/	-18	/
COc1ccc(-c2cn(-c3ccc(SC(F)F)cc3)c3[n+]2CCC3)cc1OC	-9%	?	-7	?	6	-12
COc1ccc(-c2c(C(=O)c3ccccc3)[nH]c(N)c2C(=O)c2ccccc2)cc1OC	/	/	/	/	-70*	/
CCCCNC(=O)c1sc2ncnc(N3CCc4ccccc4C3)c2c1C	?	15µM*	-5	?	?	-16
SMILES	HCV inh	Pf growth 96h	Cycloheximide cs	Pf growth 48h	HCMV antiviral	Shiga toxin inh
CCc1nc(SCC(=O)Nc2ccccc2OC)c2c(C)c(C)sc2n1	?	8%	-2	13µM*	-37	21
C[N+]1(CN2C(=O)C3C4C=CC(C4)C3C2=O)CCCCC1 (centres undefined)	25%	11%	1	-9%	-35	-13
CC1=C(/C=C/C(C)=C\C=C\C(C)=C\C=C\C=C(C)\C=C\C=C(C)\C=C\C2=C(C)C[C@@H](O)CC2(C)C)C(C)(C)C[C@H](O)C1	/	7.6µM*	/	15µM*	/	/
COc1ccc2c(c1)sc1nc(-c3ccccc3)cn12	?	-3%	-9	-89%	-98*	-27
CCCCn1c(=O)n(CC(=O)Nc2ccc(C)c(Cl)c2)c(=O)c2c1ncn2Cc1ccco1	?	4.7µM*	-3	12µM*	30	18
COc1cc2ccccc2cc1C(=O)NC(=S)Nc1cccc(C(=O)O)c1C	?	14%	2	11%	-20	9
O=C(NNC(=O)c1ccccc1F)c1ccco1	7%	-11%	14	71%	-20	40*
CCOC(=O)N1CCN(C(=O)c2ccc3c(c2)NC(=O)/C(=C\c2ccc(OC)c(OC)c2)S3)CC1	10%	13µM*	-1	?	?	-5
CC(=O)Nc1ccc(S(=O)(=O)N(Cc2cc3ccc(C)cc3[nH]c2=O)CC2CCCO2)cc1 (centres undefined)	-2%	?	-9	1%	16	-1
CCCN(Cc1cccs1)C(=O)Nc1ccc(F)c(Cl)c1	/	/	/	/	1	/
COc1ccc(CCCc2nnc(SCC(=O)Nc3ccc(C)cc3)o2)cc1	/	/	/	/	-10	/
COc1ccccc1/C=N/n1cnnc1	?	/	-7	36%	-14	17
CCCc1[nH]n(-c2ccc([N+](=O)[O-])cc2)c(=O)c1C=NCCCn1ccnc1	?	14%	-1	13µM*	-11	-29
CN1CCN(C(=O)/C=C/c2ccc3c(c2)OCO3)CC1	11%	12%	26*	-6%	23	38
NC(=O)C1CCN(C(=O)NC(=O)c2ccccc2)CC1	8%	-4%	-1	-8%	-29	-8
COc1ccccc1CNC(=O)c1ccccc1OC	10%	?	-3	/	3	-20
COc1ccc(/C=N/Nc2nc(Nc3ccccc3)nc(N3CCCCC3)n2)c(OC)c1	-5%	-104%	-1	?	?	21
Cc1ccccc1N(CC(=O)NC1CCCC1)C(=O)c1oc(C(C)(C)C)cc1C	?	?	2	12µM*	/	6
Nc1ccc(N2CCN(c3ccc(Cl)c(Cl)c3)CC2)cc1	?	?	4	-17%	-85*	24*
CCOc1ccc(CCNC(=O)COC(=O)c2ccc(C)c([N+](=O)[O-])c2)cc1OCC	4%	?	-3	27%	-12	-11
Cc1ccc(C(=O)N(CC(=O)NC2CCCC2)c2cccc(F)c2)s1	?	12%	6	10%	-37	-3
Cc1ccc(C(=O)Nc2ccc3c(c2)OCO3)o1	6%	119%	31*	90%	146	68*
